Results from a collection of fitness landscapes (doi:10.1016/j.celrep.2020.107928).
The full ranking holds about 81,000 sequences; the median of “one-hybrid fitness for binding NBS DNA” is about -0.1, and the highest 2% start at about 0.36. This is one part of a sample in which the highest values are shown more often than they occur.

B1: Caulobacter ParB omega fusion; a variant is named by its letters at X, in order, B8GW30 (parent)
chain: MESVVVGEPGMSEGRRGLGRGLSALLGEVDAAPAQAPGEQLGGSREAPIEILQRNPDQPRRTFREEDLEDLSNSIREKGVLQPILVRPSPDTAGEYQIVAGERAWRAAQRAGLKTVPIMVRELDDLAVLEIGIIENVQRADLNVLEEALSYKVLMEKFERTQENIAQTIGKSXSHVANXMRLLXLPDEVQSYLVSGELTAXHARAIAAAADPVALAKQIIEGGLSVRETEALARKAPNLSAGKSKGGRPPRVKDTDTQALESDLSSVLGLDVSIDHRGSTGTLTITYATLEQLDDLCNRLTRGI

Variants of: B1
Test: one-hybrid fitness for binding NBS DNA (the Noc-binding site; scaled: cognate 1, non-cognate 0); higher = stronger binding
Conditions: with NBS DNA site
Outline: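 Selection: bacterial one-hybrid in E. coli USO, HIS3 reporter with the site 19 bp from the promoter, 48 hours at 37°C on M9-minus-histidine plus 0.1 mM IPTG and 5 mM 3-AT. Libraries were Caulobacter ParB with four randomised specificity codons, sequenced on Illumina before and after selection. Fitness is the rescaled log change in variant-to-wild-type read ratio, anchored to the cognate and non-cognate sites.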

| Variant | one-hybrid fitness for binding NBS DNA |
| --- | --- |
| QQIY | ≤ 0.2 |
| QQPR | 0.365 |
| QQPP | ≤ 0.2 |
| QQIR | 0.435 |
| QQPN | ≤ 0.2 |
| QQIC | ≤ 0.2 |
| IMNC | ≤ 0.2 |
| QCIE | ≤ 0.2 |
| GPNL | ≤ 0.2 |
| RRPT | 0.694 |
| RRIP | ≤ 0.2 |
| RRIT | 0.788 |
| RPPT | ≤ 0.2 |
| RCIT | 0.289 |
| RCPT | ≤ 0.2 |
| QIKI | ≤ 0.2 |
| GQNR | ≤ 0.2 |
| PQLG | ≤ 0.2 |
| QMQD | ≤ 0.2 |
| QMER | 0.324 |
| QMYR | 0.507 |
| QMQR | 0.55 |
| QMYF | ≤ 0.2 |
| QMHR | 0.647 |

| Variant | one-hybrid fitness for binding NBS DNA |
| --- | --- |
| QMQN | ≤ 0.2 |
| DMRR | ≤ 0.2 |
| NMRR | ≤ 0.2 |
| QMRR | 1.02 |
| QMHP | ≤ 0.2 |
| QMHN | ≤ 0.2 |
| YCIR | ≤ 0.2 |
| PWLA | ≤ 0.2 |
| PATL | ≤ 0.2 |
| QMDD | ≤ 0.2 |
| QMNH | 0.284 |
| QMDR | 0.403 |
| QMDF | ≤ 0.2 |
| QMGC | ≤ 0.2 |
| QMPR | 0.323 |
| QMIR | 0.398 |
| QMNN | ≤ 0.2 |
| QMGR | 0.591 |
| QMIP | ≤ 0.2 |
| QMGK | 0.221 |
| QMNR | 0.637 |
| KASM | ≤ 0.2 |
| RNWE | ≤ 0.2 |
| WRSG | ≤ 0.2 |

| Variant | one-hybrid fitness for binding NBS DNA |
| --- | --- |
| HNPS | ≤ 0.2 |
| AKVR | ≤ 0.2 |
| ERAT | ≤ 0.2 |
| FHRT | ≤ 0.2 |
| HTGY | ≤ 0.2 |
| KAEC | ≤ 0.2 |
| QAVP | ≤ 0.2 |
| CWTT | ≤ 0.2 |
| THIP | ≤ 0.2 |
| NAAC | ≤ 0.2 |
| FHTW | ≤ 0.2 |
| GAEY | ≤ 0.2 |
| QKSR | 0.65 |
| QSSP | ≤ 0.2 |
| QHSR | 0.51 |
| QKSN | ≤ 0.2 |
| QKSD | ≤ 0.2 |
| QISR | 0.386 |
| QHSD | ≤ 0.2 |
| QHSN | ≤ 0.2 |
| QSSR | 0.526 |
| QSSD | ≤ 0.2 |
| QISS | 0.228 |
| QISP | ≤ 0.2 |

| Variant | one-hybrid fitness for binding NBS DNA |
| --- | --- |
| RKLW | ≤ 0.2 |
| VHYS | ≤ 0.2 |
| PGDT | ≤ 0.2 |
| KQTL | ≤ 0.2 |
| HGQT | ≤ 0.2 |
| APTM | ≤ 0.2 |
| HNIL | ≤ 0.2 |
| QTSR | 0.786 |
| QTSH | 0.321 |
| QASH | ≤ 0.2 |
| QTSD | ≤ 0.2 |
| QASR | 0.482 |
| QASP | ≤ 0.2 |
| QPSP | ≤ 0.2 |
| QPSR | 0.44 |
| QPSH | ≤ 0.2 |
| QWSR | 0.229 |
| QGSR | ≤ 0.2 |
| QCSR | 0.614 |
| RVGY | ≤ 0.2 |
| YYRE | ≤ 0.2 |
| EWTK | ≤ 0.2 |
| SFAV | ≤ 0.2 |
| RSFI | ≤ 0.2 |

| Variant | one-hybrid fitness for binding NBS DNA |
| --- | --- |
| ETCC | ≤ 0.2 |
| HGGG | ≤ 0.2 |
| QTAK | ≤ 0.2 |
| QMSR | 0.557 |
| QMSN | ≤ 0.2 |
| QMSD | ≤ 0.2 |
| KFFY | ≤ 0.2 |
| TGSL | ≤ 0.2 |
| HQMR | ≤ 0.2 |
| YVSG | ≤ 0.2 |
| IRIE | ≤ 0.2 |
| RTTN | ≤ 0.2 |
| RRTQ | 0.243 |
| RTTT | 0.543 |
| RFTT | 0.269 |
| RHTT | 0.427 |
| RPTT | ≤ 0.2 |
| RHTD | ≤ 0.2 |
| RRTT | 0.716 |
| RHTH | ≤ 0.2 |
| RCTT | 0.518 |
| RTTD | ≤ 0.2 |
| RRTG | 0.331 |
| QQII | ≤ 0.2 |

| Variant | one-hybrid fitness for binding NBS DNA |
| --- | --- |
| KSMI | ≤ 0.2 |
| KVWM | ≤ 0.2 |
| KATR | ≤ 0.2 |
| ALTC | ≤ 0.2 |
| AHCL | ≤ 0.2 |
| HGAA | ≤ 0.2 |
| HRGN | ≤ 0.2 |
| REMS | ≤ 0.2 |
| CAHR | ≤ 0.2 |
| LWHP | ≤ 0.2 |
| QELW | ≤ 0.2 |
| YGQC | ≤ 0.2 |
| WRES | ≤ 0.2 |
| YVSL | ≤ 0.2 |
| HMQS | ≤ 0.2 |
| LYTW | ≤ 0.2 |
| RSTT | 0.426 |
| RKTT | 0.666 |
| RMTK | ≤ 0.2 |
| RMTL | ≤ 0.2 |
| RLTN | ≤ 0.2 |
| RLTT | 0.454 |
| RETT | ≤ 0.2 |
| RLTD | ≤ 0.2 |

| Variant | one-hybrid fitness for binding NBS DNA |
| --- | --- |
| RKTC | 0.275 |
| RKTP | ≤ 0.2 |
| RMTT | 0.434 |
| RGTT | ≤ 0.2 |
| DHNC | ≤ 0.2 |
| YATH | ≤ 0.2 |
| QISK | ≤ 0.2 |
| CLVT | ≤ 0.2 |
| DRWC | ≤ 0.2 |
| SNWL | ≤ 0.2 |
| SNVR | ≤ 0.2 |
| DAAD | ≤ 0.2 |
| TRAA | ≤ 0.2 |
| DDQR | ≤ 0.2 |
| RITF | ≤ 0.2 |
| RATT | 0.415 |
| RATK | ≤ 0.2 |
| RATQ | ≤ 0.2 |
| RITG | ≤ 0.2 |
| RITT | 0.421 |
| TSFV | ≤ 0.2 |
| LPSF | ≤ 0.2 |
| RRWN | 0.222 |
| RRWF | ≤ 0.2 |

| Variant | one-hybrid fitness for binding NBS DNA |
| --- | --- |
| RRWD | ≤ 0.2 |
| RRWH | 0.401 |
| RRWP | ≤ 0.2 |
| RRWS | 0.628 |
| HLQS | ≤ 0.2 |
| MSNG | ≤ 0.2 |
| HQPF | ≤ 0.2 |
| PSTH | ≤ 0.2 |
| GLWQ | ≤ 0.2 |
| RYTR | 0.469 |
| RYTK | ≤ 0.2 |
| RYTH | ≤ 0.2 |
| RYTS | 0.453 |
| RYTT | 0.461 |
| RYTP | ≤ 0.2 |
| RYTD | ≤ 0.2 |
| RYTC | ≤ 0.2 |
| RYTN | ≤ 0.2 |
| TSVC | ≤ 0.2 |
| LPCE | ≤ 0.2 |
| YSAT | ≤ 0.2 |
| QMLD | ≤ 0.2 |
| QALR | 0.424 |
| QALP | ≤ 0.2 |

| Variant | one-hybrid fitness for binding NBS DNA |
| --- | --- |
| QSLH | ≤ 0.2 |
| QMLR | 0.5 |
| QKLR | 0.491 |
| QALH | ≤ 0.2 |
| QMLH | ≤ 0.2 |
| QSLD | ≤ 0.2 |
| QSLR | 0.452 |
| QKLN | ≤ 0.2 |
| QKLP | ≤ 0.2 |
| DSDF | ≤ 0.2 |
| RWRC | ≤ 0.2 |
| PLVT | ≤ 0.2 |
| DMHW | ≤ 0.2 |
| TRSF | ≤ 0.2 |
| IKKC | ≤ 0.2 |
| QILR | 0.335 |
| QHLH | ≤ 0.2 |
| QTLN | ≤ 0.2 |
| QHLR | 0.445 |
| QTLR | 0.639 |
| QCLR | 0.562 |
| QTLH | 0.223 |
| QHLP | ≤ 0.2 |
| QPLR | ≤ 0.2 |

| Variant | one-hybrid fitness for binding NBS DNA |
| --- | --- |
| WSWT | ≤ 0.2 |
| AVHS | ≤ 0.2 |
| GHKE | ≤ 0.2 |
| MTRR | 0.273 |
| QQAP | ≤ 0.2 |
| QQAN | ≤ 0.2 |
| QQRE | 0.332 |
| QQHG | ≤ 0.2 |
| QQRR | 1.09 |
| QQYR | 0.578 |
| DQYR | ≤ 0.2 |
| DQRR | ≤ 0.2 |
| QQHF | ≤ 0.2 |
| QQYP | ≤ 0.2 |
| QQAR | 0.654 |
| QQHR | 0.683 |
| KIQL | ≤ 0.2 |
| YWII | ≤ 0.2 |
| AFHM | ≤ 0.2 |
| TVSR | ≤ 0.2 |
| PDRQ | ≤ 0.2 |
| TNMG | ≤ 0.2 |
| QQGR | 0.672 |
| NQFR | ≤ 0.2 |

| Variant | one-hybrid fitness for binding NBS DNA |
| --- | --- |
| QQFR | 0.491 |
| QQGC | ≤ 0.2 |
| QQCK | ≤ 0.2 |
| QQLR | 0.567 |
| QQLM | ≤ 0.2 |
| QQCR | 0.63 |
| QQGK | ≤ 0.2 |
| QQLG | ≤ 0.2 |
| QQCD | ≤ 0.2 |
| TPFT | ≤ 0.2 |
| ATSG | ≤ 0.2 |
| VDTI | ≤ 0.2 |
| HTCG | ≤ 0.2 |
| PHKP | ≤ 0.2 |
| NAEM | ≤ 0.2 |
| IYRA | ≤ 0.2 |
| LQHD | ≤ 0.2 |
| WGPQ | ≤ 0.2 |
| LPFS | ≤ 0.2 |
| QQSR | 0.635 |
| QQER | 0.426 |
| QQSG | ≤ 0.2 |
| QQWR | 0.514 |
| QQQR | 0.586 |

| Variant | one-hybrid fitness for binding NBS DNA |
| --- | --- |
| QQEY | ≤ 0.2 |
| QQEG | ≤ 0.2 |
| QQWM | ≤ 0.2 |
| QQSC | ≤ 0.2 |
| QQQD | ≤ 0.2 |
| QQQP | ≤ 0.2 |
| QQWY | ≤ 0.2 |
| YILL | ≤ 0.2 |
| KDKK | ≤ 0.2 |
| ANDS | ≤ 0.2 |
| PLNC | ≤ 0.2 |
| EYLC | ≤ 0.2 |
| RVEC | ≤ 0.2 |
| GVRI | ≤ 0.2 |
| ESSI | ≤ 0.2 |
| DESV | ≤ 0.2 |
| QCGS | 0.487 |
| QMGS | 0.42 |
| QPGN | ≤ 0.2 |
| QPGS | ≤ 0.2 |
| QCGH | 0.282 |
| QMGN | ≤ 0.2 |
| QRGN | 0.418 |
| QRGH | 0.616 |

| Variant | one-hybrid fitness for binding NBS DNA |
| --- | --- |
| QSGS | 0.358 |
| QRGF | 0.33 |
| QMGP | ≤ 0.2 |
| QCGN | ≤ 0.2 |
| NPLC | ≤ 0.2 |
| QMPM | ≤ 0.2 |
| ANEK | ≤ 0.2 |
| DSVS | ≤ 0.2 |
| KKWY | ≤ 0.2 |
| CPMG | ≤ 0.2 |
| LRFA | ≤ 0.2 |
| LPEF | ≤ 0.2 |
| WQTP | ≤ 0.2 |
| ANVT | ≤ 0.2 |
| ITKV | ≤ 0.2 |
| TWPS | ≤ 0.2 |
| FCRR | 0.277 |
| LVQT | ≤ 0.2 |
